Laboratory results as given in PubChem BioAssay (NCATS).
Results filed as inconclusive are left out. Entries that show only a call come without a potency. The source made the active and inactive calls. Calls come from the whole dose curve; as a rule, active = well fitted inhibition curve with a large enough effect; inconclusive = small, poorly fitted or top-dose-only effect; inactive = flat fitted curve, though single readings scatter.

Key:
[1] = molecular target: Glutathione peroxidase 1 (Homo sapiens) (UniProt P07203); experiment: Primary qHTS Assay for Inhibitors of Recombinant Selenoprotein Glutathione Peroxidase 1 (GPX1) (AID 1845191)
Sequence of Glutathione peroxidase 1 (Homo sapiens) (P07203 whole entry, looked up): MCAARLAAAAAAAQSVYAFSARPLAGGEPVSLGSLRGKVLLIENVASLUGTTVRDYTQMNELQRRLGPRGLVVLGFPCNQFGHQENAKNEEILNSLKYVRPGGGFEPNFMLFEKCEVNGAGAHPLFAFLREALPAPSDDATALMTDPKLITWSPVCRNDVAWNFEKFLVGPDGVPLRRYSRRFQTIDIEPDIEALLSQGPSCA
Outline: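 10 nM GPX1 + cpd, 30 min RT; start w/ 1 mM GSH, 0.5 mM cumene hydroperoxide, 0.5 mM NADPH, 100 nM GR, 0.01% BSA; buffer 50 mM Tris-HCl pH 7.5, 2 mM EDTA, 150 mM NaCl; Fl 340/450, 0 & 15 min.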

[2] = molecular target: Phospholipid hydroperoxide glutathione peroxidase GPX4 (Homo sapiens) (UniProt P36969); experiment: Primary qHTS Assay for Inhibitors of Recombinant Selenoprotein Glutathione Peroxidase 4 (GPX4) (AID 1845192); note: potency is the fitted concentration of half-maximal effect
Sequence of Phospholipid hydroperoxide glutathione peroxidase GPX4 (Homo sapiens) (P36969 whole entry, looked up): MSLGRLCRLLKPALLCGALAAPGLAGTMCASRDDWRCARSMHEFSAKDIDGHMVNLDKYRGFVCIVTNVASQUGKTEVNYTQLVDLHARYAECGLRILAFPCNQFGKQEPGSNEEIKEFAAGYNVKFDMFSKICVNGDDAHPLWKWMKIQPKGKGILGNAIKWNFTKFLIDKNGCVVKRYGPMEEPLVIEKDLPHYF
Outline: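 NADPH consumption, followed by fluorescence at 340/450 nm between 0 and 15 min, reports GPX4 activity via coupled glutathione reductase (100 nM). Enzyme 200 nM was pre-exposed to compound 30 min; 0.5 mM cumene hydroperoxide and 1 mM GSH served as substrates.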
Note: nearly all actives have a fitted effect of over 65% in size.

| SMILES | Potency [1] | Potency [2] |
| --- | --- | --- |
| Cc1cc(C(C)Nc2ccccc2)c2nc(N3CCOCC3)cc(=O)n2c1 (stereo unspecified) | inactive | inactive |
| CCC(c1ccc(O)cc1)C(CC)c1ccc(O)cc1 (stereo unspecified) | inactive | inactive |
| COC(=O)[C@H](c1ccccc1Cl)N1CCc2sccc2C1 | inactive | inactive |
| COc1cc2ncn(-c3cc(OCc4ccccc4S(C)(=O)=O)c(C#N)s3)c2cc1OC | inactive | inactive |
| CNC(=O)c1cc(COc2nnc(Nc3ccc(Cl)cc3)c3ccoc23)ccn1 | inactive | inactive |
| Cc1ccc2c(=O)c3cccc(CC(=O)O)c3oc2c1C | inactive | inactive |
| CCCC1OC2C[C@@H]3[C@H]4CCC5=CC(=O)C=C[C@]5(C)[C@H]4C(O)C[C@]3(C)[C@]2(C(=O)CO)O1 (stereo partly specified) | inactive | inactive |
| O=C(O)C1=CC(O)C(O)[C@H](O)C1 (stereo partly specified) | inactive | inactive |
| COc1cc([C@@H]2c3cc4c(cc3[C@@H](O[C@@H]3O[C@@H]5CO[C@@H](C)O[C@@H]5[C@H](O)[C@@H]3O)[C@H]3COC(=O)[C@H]23)OCO4)cc(OC)c1O | inactive | inactive |
| Cc1ccc(S(=O)(=O)Nc2nc3ccccc3nc2Nc2ccc3nsnc3c2)cc1 | inactive | inactive |
| CCCCC(C)(C)[C@H](O)C=C[C@H]1[C@H](O)CC(=O)[C@H]1CC=CCCCC(=O)O | inactive | inactive |
| CCC[C@H](N[C@@H](C)C(=O)N1[C@@H]2CCCC[C@H]2C[C@H]1C(=O)O)C(=O)OCC | inactive | inactive |
| CC(C)C[C@H](NC(=O)c1cc2ccccc2s1)C(=O)N1CCN(C(=O)[C@H](CO)NS(=O)(=O)c2ccc(Cl)cc2Cl)CC1 | inactive | inactive |
| Cc1cn([C@@H]2C[C@@H](O)[C@H](CO)O2)c(=O)[nH]c1=O | inactive | inactive |
| C[C@]12CC[C@@H]3c4ccc(O)cc4CC[C@H]3[C@H]1[C@@H](O)[C@@H](O)[C@H]2O | inactive | inactive |
| CC1=C(CC(=O)O)c2cc(F)ccc2C1=Cc1ccc(S(C)=O)cc1 (stereo unspecified) | inactive | inactive |
| O=C(Nc1cccc(Cl)c1)Nc1ncc(CCNc2ncnc3ccsc23)s1 | inactive | inactive |

| SMILES | Potency [1] | Potency [2] |
| --- | --- | --- |
| C[C@@H]1C[C@H]2[C@@H]3CCC4=CC(=O)C=C[C@]4(C)[C@@]3(F)[C@@H](O)C[C@]2(C)[C@@]1(O)C(=O)CO | inactive | inactive |
| CCC(C)SSc1ncc[nH]1 (stereo unspecified) | inactive | inactive |
| C[C@@H](O[C@H]1OCCN(Cc2n[nH]c(=O)[nH]2)[C@@H]1c1ccc(F)cc1)c1cc(C(F)(F)F)cc(C(F)(F)F)c1 | inactive | inactive |
| NC[C@H]1O[C@H](O[C@@H]2[C@@H](O)[C@@H](O[C@H]3O[C@H](CO)[C@@H](O)[C@H](N)[C@@H]3O)[C@H](N)C[C@@H]2N)[C@H](O)[C@@H](O)[C@H]1O | inactive | inactive |
| CO[C@@H]1C(N(C)C(=O)c2ccccc2)C[C@H]2O[C@]1(C)n1c3ccccc3c3c4c(c5c6ccccc6n2c5c31)C(=O)NC4=O (stereo partly specified) | inactive | 18 µM (active) |
| O=C1CN2Cc3c(ccc(Cl)c3Cl)N=C2N1 | inactive | inactive |
| Cn1cc(-c2ccc3nnc(Sc4ccc5ncccc5c4)n3n2)cn1 | inactive | inactive |
| Cc1nn(Cc2ccccc2Cl)c(C)c1CN(C)CC(O)COc1ccc(Cl)cc1 (stereo unspecified) | inactive | inactive |
| COc1cc2c(cc1OC)CC(=O)N(CCCN(C)C[C@H]1Cc3cc(OC)c(OC)cc31)CC2 | inactive | inactive |
| CN(C)CC[C@H](CSc1ccccc1)Nc1ccc(S(=O)(=O)NC(=O)c2ccc(N3CCN(Cc4ccccc4-c4ccc(Cl)cc4)CC3)cc2)cc1[N+](=O)[O-] | inactive | inactive |
| CC[C@@H]([C@H](C)O)n1ncn(-c2ccc(N3CCN(c4ccc(OCC5CO[C@@](Cn6cncn6)(c6ccc(F)cc6F)C5)cc4)CC3)cc2)c1=O (stereo partly specified) | inactive | inactive |
| COc1cc2c(cc1Cc1cccc(Cl)c1F)c(=O)c(C(=O)O)cn2[C@H](CO)C(C)C | inactive | 11.2 µM (active) |
| O=C(O)c1ccc(O)c2ncc(N3CCOCC3)cc12 | inactive | inactive |
| O=C1CCCC(=O)C1C(=O)c1ccc(C(F)(F)F)cc1[N+](=O)[O-] | inactive | inactive |
| CCCCCCCCCCCCCC(=O)N[C@H](CO)[C@H](O)c1ccc([N+](=O)[O-])cc1 | inactive | inactive |
| CC[C@H](C=C[C@@H](C)[C@H]1CC[C@H]2[C@@H]3CC=C4C[C@@H](O)CC[C@]4(C)[C@@H]3CC[C@]12C)C(C)C | inactive | inactive |
